Source: PubChem BioAssay
This excerpt belongs to a sample that is enriched for hits.
a7 integrin act – activates integrin-mediated alleviation for muscular dystrophy; alpha7betagal myoblasts, beta-gal FDG fluorescence, 48 h; Potency, µM (doses to about 38.3 µM), actives largely listed as activators; 350,000 tested, 0.064% active; AID 624291; note: nearly all actives have a fitted effect of over 60% in size
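Alpha7betagal+/- myoblasts (passage 13) were plated 16-24 hr, then exposed to compounds (1:260 dilution of DMSO stock) for 48 hours at 37C. After MPER lysis, β-galactosidase reporter activity was read as FDG fluorescence (ex 480/em 540) after 30 minutes.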
Giardia killer – Giardia lamblia killing; Giardia lamblia trophozoite viability; activity change, % at 7.66 µM, hits read low; 340,000 tested, 0.15% active; AID 540267; in the data active = activity change below about -80%; inconclusive = between about -30% and that limit;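 note: parasites exposed to compound for two days anaerobically before the ATP read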
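Media and compound were dispensed first, then trophozoites at 100 cells/well; plates sat 48 hrs at 37 deg C without oxygen before ATP luminescence reagent was added and read after 15-30 min at room temperature.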
RORgamma inh – blocks mouse ROR gamma transcriptional activity. 310,000 tested, 5.4% active. Potency, µM (titrated, usually from 53.6 µM), hits mostly inhibitors. AID 2551. Drosophila S2 Gal4-RORgamma UAS-luciferase reporter, 20 h; note: nearly all actives have a fitted effect of over 60% in size
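Compounds are pin-transferred onto Drosophila Schneider cells expressing a copper-inducible Gal4–ROR gamma transactivation domain fusion. After 1 hr, copper sulfate is added to 700 uM final; luciferase is read 20 hr later.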
ERG Ets-DNA blk – inhibitors of human ERG Ets domain-DNA interaction; fluorescence polarization, His-ERG Ets domain / labelled DNA; 370,000 tested, 0.028% active; Potency, µM (highest dose often 76.9 µM), hits mostly inhibitors; AID 624246; active = well fitted inhibition curve with a large enough effect in the polarisation, with a control signal flat; inconclusive = small, poorly fitted or top-dose-only effect, or effect the other way, or a change in a side signal; inactive = no such curve, though single readings can be large or run the other way; the % refers to the polarisation;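 note: polarization taken with two DNA probes labelled with fluorescein and Texas red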
Target sequence (P11308 whole entry, looked up, the tested form may be a part): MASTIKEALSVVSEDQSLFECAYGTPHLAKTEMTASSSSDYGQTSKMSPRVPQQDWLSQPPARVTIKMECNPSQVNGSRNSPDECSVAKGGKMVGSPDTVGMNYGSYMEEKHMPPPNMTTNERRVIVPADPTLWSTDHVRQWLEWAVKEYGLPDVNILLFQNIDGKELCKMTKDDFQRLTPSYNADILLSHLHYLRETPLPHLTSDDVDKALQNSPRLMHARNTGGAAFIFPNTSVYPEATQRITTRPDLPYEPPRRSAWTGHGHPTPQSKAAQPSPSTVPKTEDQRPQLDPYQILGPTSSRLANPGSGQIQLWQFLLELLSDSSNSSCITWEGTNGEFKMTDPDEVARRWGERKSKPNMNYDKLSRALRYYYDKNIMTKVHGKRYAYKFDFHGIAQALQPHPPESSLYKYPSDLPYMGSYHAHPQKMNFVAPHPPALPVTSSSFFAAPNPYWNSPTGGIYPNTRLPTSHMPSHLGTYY
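His-tagged ERG Ets domain (1 uM in the protein solution; 300mM KCl, 50mM Tris-HCl, 1mM EDTA, 1mM DTT, pH 7.5) received compound, then a probe mix of 5 nM fluorescein-DNA and 100nM Texas-615-DNA. Fluorescence polarization was read for both dyes.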
VP16 counter – counter-screen for ROR gamma inhibitors: Gal4-VP16 reporter. Drosophila S2 Gal4-VP16 UAS-luciferase, luminescence, 20 h. AID 2546. 310,000 tested, 3.5% active. Potency, µM (highest dose often 53.6 µM), hits mostly inhibitors;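 note: Gal4-VP16 expression switched on by copper sulfate through the metallothionein promoter; nearly all actives have a fitted effect of over 50% in size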
Large screens that a line does not name were inactive; ! = not confirmed by another sample. Unless noted, calls come from the whole dose curve; as a rule, active = well fitted curve in the direction sought with a large enough effect; inconclusive = small, poorly fitted or top-dose-only effect, or another doubt; inactive = no such curve, though single readings can be large; an effect the other way counts as inactive or inconclusive.

Cc1cccc(N2C(=O)CC(Sc3ccccc3C(=O)O)C2=O)c1 (centres undefined)	RORgamma inh inconclusive, VP16 counter 5µM
CCC(=O)Nc1sc2c(c1C#N)CCCCC2	RORgamma inh inconclusive
O=C(Nc1nnc(-c2cccs2)o1)c1cc(-c2ccccc2)nc2ccccc12	RORgamma inh 1.4µM, VP16 counter 2.5µM
NC(=S)N/N=C/c1ccc(-c2cc(Cl)c(Cl)cc2Cl)o1	RORgamma inh 0.56µM, VP16 counter 1.1µM
COc1cc(OC)cc(-c2nc(-c3cccs3)no2)c1	none
COC(=O)/C=C1/S/C(=N/NC(=O)c2ccccc2C)NC1=O	RORgamma inh inconclusive, VP16 counter inconclusive
Cn1ccnc1SCc1cn2cc(Br)ccc2n1	RORgamma inh 11.2µM, VP16 counter 10µM
COc1ccc(-n2cnnc2SCC(=O)NC2CCCCC2)cc1	none (no result: RORgamma inh, VP16 counter)
COc1cc(/C=N/NC(N)=S)ccc1OCc1ccc(C)cc1	RORgamma inh 7.1µM, VP16 counter 8.9µM
O=C1C=CC2(O[C@H](c3ccccc3)[C@@H](c3ccccc3)O2)[C@H](Sc2ccccc2O)C1	none (no result: RORgamma inh, ERG Ets-DNA blk, VP16 counter)
O=C(Nc1cc(C(F)(F)F)ccc1N1CCOCC1)c1ccccc1F	none
CC(=O)c1cccc(NS(=O)(=O)c2ccc(NC(=O)N3CCCCC3)cc2)c1	VP16 counter 10µM
CN(C)c1ccc(-c2n[nH]c(=S)n2-c2ccccc2)cc1	RORgamma inh 2.24µM, VP16 counter inconclusive
Cc1ccc(CNC(=O)c2cc(=O)c3ccc(C)cc3o2)cc1	none
O=C(Cc1ccc(-c2ccccc2)cc1)Nc1ccccn1	a7 integrin act inconclusive
O=C(O)c1ccc(N=NNc2cccc([N+](=O)[O-])c2)cc1	none
Cc1ccsc1/C=N/NC(=O)c1cccnc1	RORgamma inh inconclusive, VP16 counter 13µM
Cc1[nH]c(-c2ccc(F)cc2)cc1C(=O)N1CCN(c2cccc(Cl)c2)CC1	none
Cc1ccsc1/C=N/NC(=O)c1ccc2ccccc2c1	RORgamma inh 3.2µM, VP16 counter 5.6µM
COc1ccc(C)cc1NC(=O)CSc1nc(=O)n(Cc2ccccn2)c2c1CCC2	none (no result: a7 integrin act, Giardia killer, RORgamma inh, VP16 counter)
CC(C)Cn1c(-c2ccc(F)cc2)n[nH]c1=S	RORgamma inh 7.1µM, VP16 counter 10µM
c1ccc(-c2c3ccccc3nc3[nH]c4ccccc4c23)cc1	RORgamma inh 11µM, VP16 counter inconclusive
N#C/C(=C\c1ccc(O)c(O)c1)C(=O)NCCCc1ccccc1	RORgamma inh 22.4µM!, VP16 counter 11.2µM (no result: a7 integrin act)
CCn1c2ccccc2c2cc(/C=N/NC(=O)c3ccncc3)ccc21	RORgamma inh 8.9µM, VP16 counter inconclusive
CCCn1c(NC(=O)c2ccccc2Br)nc2ccccc21	RORgamma inh 0.35µM, VP16 counter 2.8µM
S=c1[nH]c(-c2ccccc2)cn1/N=C/c1cccc2ccccc12	RORgamma inh 2.5µM, VP16 counter inconclusive
CCOC(=O)c1ccc(Nc2c(OCC)c(=O)c2=O)cc1	none
O=C(CCNC(=O)N1CCn2c1nc1ccccc12)NCc1ccccc1Cl	none
Cn1c(=O)c(C(=O)NNC(=O)c2ccccc2F)c(O)c2ccccc21	RORgamma inh 18µM, VP16 counter inconclusive
S=C(Nc1ccccc1Cl)NC1CCN(Cc2ccccc2)CC1	none
O=C(NCCc1nc2ccccc2n1CCCOc1ccccc1Cl)C1CCCCC1	none (no result: a7 integrin act, RORgamma inh, ERG Ets-DNA blk, VP16 counter)
O=C(NC1CC2CCCC(C1)N2S(=O)(=O)c1ccccc1)c1ccccc1 (centres undefined)	RORgamma inh inconclusive, VP16 counter 12.6µM
CCC(CC)c1nnc(NC(=O)C2COc3ccccc3O2)s1 (centres undefined)	RORgamma inh 10µM
CC(=O)c1cccc(NC(=O)C2CCCN(S(=O)(=O)c3ccc(F)cc3)C2)c1 (centres undefined)	none
Cc1[nH]c2ccccc2c1/C=N/Nc1nc2ccccc2[nH]1	a7 integrin act inconclusive
COc1cccc(-c2oc3ccccc3c(=O)c2O)c1	RORgamma inh 6.3µM, VP16 counter 7.9µM (no result: a7 integrin act, Giardia killer, ERG Ets-DNA blk)
COc1ccc(C2C3=C(CCCC3=O)Nc3nc(C(F)(F)F)nn32)cc1OC (centres undefined)	RORgamma inh 4.5µM
CCOc1cccc(-c2nnc3sc(C4CCCCC4)nn23)c1	RORgamma inh 20µM, VP16 counter inconclusive
Cn1/c(=N/N=C/c2ccc(N3CCOCC3)cc2)sc2ccccc21	a7 integrin act inconclusive, RORgamma inh inconclusive, VP16 counter inconclusive
CC(C)(C)[C@H]1COC(=O)[C@H](Cc2ccc(F)cc2)CC/C=C/C[C@@H](CC(=O)N[C@H](CO)Cc2ccccc2)C(=O)N1	none (no result: RORgamma inh, VP16 counter)
CCOC(=O)CNC(=O)CSc1nnc(NC(=O)c2ccc(C)cc2)s1	Giardia killer -87.1, RORgamma inh 5.62µM, VP16 counter 6.31µM
O=C(N/N=C/c1ccc(O)cc1O)/C(=C/c1ccccc1)CCO	RORgamma inh 11.2µM, VP16 counter inconclusive
Cc1ccc(OCc2nnc(SCC(=O)CC(=O)Nc3ccccc3)o2)cc1	RORgamma inh 13µM, VP16 counter inconclusive
CCOc1cc(/C=N/NC(=O)c2cccnc2)ccc1OCC(=O)N(C)C	none
Cc1ccc(Nc2cc(C)c3ccc(O)cc3n2)cc1C	VP16 counter inconclusive
Cc1cc(=O)oc2cc(NC(=O)C(CCCN=C(N)N)NC(=O)OCc3ccccc3)ccc12 (centres undefined)	none
CC(C)C[C@H](NC(=O)c1nc[nH]c1C(=O)N1CCN(C(=O)OC(C)(C)C)CC1)C(=O)OC(C)(C)C	RORgamma inh 2.8µM, VP16 counter inconclusive
O=C(N/N=C/c1cccc(C(F)(F)F)c1)c1ccc(O)cc1	RORgamma inh 1.1µM, VP16 counter inconclusive
O=C(N/N=C/c1c(O)ccc2ccccc12)c1cccc(C(F)(F)F)c1	a7 integrin act inconclusive, RORgamma inh 3.2µM, VP16 counter 5µM
CC(C)Cn1c(-c2ccccc2F)n[nH]c1=S	RORgamma inh 5.6µM, VP16 counter 10µM
COc1ccc(C(=O)N/N=C/C(Br)=C/c2ccccc2)cc1	RORgamma inh 3.55µM, VP16 counter 15.8µM
CCc1nnc(NC(=O)c2ccc(S(=O)(=O)N3CCCC(C)C3)cc2)s1 (centres undefined)	none
CC(C)(C)c1ccc(S(=O)(=O)N2CCN(Cc3noc(CCC(=O)N4CCCCC4)n3)CC2)cc1	none (no result: a7 integrin act, Giardia killer, RORgamma inh, VP16 counter)
N#CCCn1cnc2c1NC=NC2Cl (centres undefined)	none (no result: a7 integrin act, Giardia killer, ERG Ets-DNA blk)
CSc1nc(Sc2ccc(Cl)cc2)c2ccccc2n1	RORgamma inh 15.8µM
CCCCn1c(Cc2ccccc2)n[nH]c1=S	RORgamma inh inconclusive
